Data reported in PMC7862700, “An all-to-all approach to the identification of sequence-specific readers for epigenetic DNA modifications on cytosine”.

target: T1, SPIC (Homo sapiens, UniProt Q8N5J4 1-248); assay: DAPPL (digital affinity profiling via proximity ligation, sequencing); 10 mM Tris-HCl pH 7.5, 50 mM NaCl, 1 mM DTT, 4% glycerol, room temperature, 30 min; GST-TFs on glutathione beads, 16-mer random dsDNA library, 0.1% formaldehyde crosslink after washing; high values mean tight binding; conditions: protein: recombinant; tags: N-terminal GST; dsDNA, one strand shown
T1 sequence: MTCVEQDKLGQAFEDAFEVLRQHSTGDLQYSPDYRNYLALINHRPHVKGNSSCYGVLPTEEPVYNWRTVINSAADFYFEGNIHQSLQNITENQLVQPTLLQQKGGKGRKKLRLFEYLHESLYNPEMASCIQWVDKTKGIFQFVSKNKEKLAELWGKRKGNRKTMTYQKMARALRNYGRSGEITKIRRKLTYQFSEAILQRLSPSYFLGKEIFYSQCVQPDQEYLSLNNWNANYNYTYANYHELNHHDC
Method in brief: (§1)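 Sequencing on an Illumina NextSeq500 followed washing, crosslinking with 0.1% formaldehyde, proximity ligation (BsaI/T4 ligase, 1 h, 37 °C) and PCR amplification of pools that had been incubated for 30 min at room temperature with 200 nmole of a random double-stranded 16-mer DNA library in Tris/NaCl/DTT/glycerol buffer. Each pool held DNA-barcoded human transcription factors, expressed in yeast as GST fusions and captured on glutathione beads, plus a tag-only sample. Binding signal is a hexamer's read frequency for a factor divided by its frequency in the tag-only sample.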

Sequence | binding signal
AATGAA | 1.26 fold enrichment (6-mer frequency, TF over GST control)
CTCGTA | 1.25 fold enrichment (6-mer frequency, TF over GST control)
CCGACT | 1.53 fold enrichment (6-mer frequency, TF over GST control)
TTGCTG | 1.02 fold enrichment (6-mer frequency, TF over GST control)
CACCTT | 1.2 fold enrichment (6-mer frequency, TF over GST control)
TCGAAT | 1.03 fold enrichment (6-mer frequency, TF over GST control)
ATAGTT | 1.14 fold enrichment (6-mer frequency, TF over GST control)
ATCCCG | 1.39 fold enrichment (6-mer frequency, TF over GST control)
CTTTAC | 1.4 fold enrichment (6-mer frequency, TF over GST control)
TAATCC | 1.14 fold enrichment (6-mer frequency, TF over GST control)
CGGCTT | 1.13 fold enrichment (6-mer frequency, TF over GST control)
AATCAT | 1.14 fold enrichment (6-mer frequency, TF over GST control)
TTAAAT | 1.21 fold enrichment (6-mer frequency, TF over GST control)
TTACTG | 1.18 fold enrichment (6-mer frequency, TF over GST control)
GGATTT | 1.16 fold enrichment (6-mer frequency, TF over GST control)
CTACAA | 1.2 fold enrichment (6-mer frequency, TF over GST control)
ATCTAC | 1.34 fold enrichment (6-mer frequency, TF over GST control)
ATCCAA | 1.12 fold enrichment (6-mer frequency, TF over GST control)
GACCTA | 1.18 fold enrichment (6-mer frequency, TF over GST control)
ATTACG | 1.02 fold enrichment (6-mer frequency, TF over GST control)

Sequence | binding signal
AATTCT | 1.3 fold enrichment (6-mer frequency, TF over GST control)
TTCATC | 1.28 fold enrichment (6-mer frequency, TF over GST control)
AGCTCA | 1.08 fold enrichment (6-mer frequency, TF over GST control)
TAATCG | 1 fold enrichment (6-mer frequency, TF over GST control)
ATTGCT | 1.32 fold enrichment (6-mer frequency, TF over GST control)
CTCCCT | 1.38 fold enrichment (6-mer frequency, TF over GST control)
CGACCT | 1.41 fold enrichment (6-mer frequency, TF over GST control)
CTCATC | 1.49 fold enrichment (6-mer frequency, TF over GST control)
TGACAA | 1.11 fold enrichment (6-mer frequency, TF over GST control)
CCTGAA | 1.28 fold enrichment (6-mer frequency, TF over GST control)
TTTACG | 1.24 fold enrichment (6-mer frequency, TF over GST control)
ATTAGC | 1.22 fold enrichment (6-mer frequency, TF over GST control)
CGAGCA | 1.1 fold enrichment (6-mer frequency, TF over GST control)
CCTATT | 1.46 fold enrichment (6-mer frequency, TF over GST control)
ATTCCC | 1.41 fold enrichment (6-mer frequency, TF over GST control)
GCTGCT | 1.5 fold enrichment (6-mer frequency, TF over GST control)
TTGTAG | 1.02 fold enrichment (6-mer frequency, TF over GST control)
CTTTCA | 1.37 fold enrichment (6-mer frequency, TF over GST control)
AAATTA | 1.21 fold enrichment (6-mer frequency, TF over GST control)
TATGCC | 1.28 fold enrichment (6-mer frequency, TF over GST control)

target: ELF4 (Homo sapiens, UniProt Q99607 1-663); assay: as above; conditions: protein: recombinant; tags: N-terminal GST; dsDNA, one strand shown
Sequence (Q99607 whole entry): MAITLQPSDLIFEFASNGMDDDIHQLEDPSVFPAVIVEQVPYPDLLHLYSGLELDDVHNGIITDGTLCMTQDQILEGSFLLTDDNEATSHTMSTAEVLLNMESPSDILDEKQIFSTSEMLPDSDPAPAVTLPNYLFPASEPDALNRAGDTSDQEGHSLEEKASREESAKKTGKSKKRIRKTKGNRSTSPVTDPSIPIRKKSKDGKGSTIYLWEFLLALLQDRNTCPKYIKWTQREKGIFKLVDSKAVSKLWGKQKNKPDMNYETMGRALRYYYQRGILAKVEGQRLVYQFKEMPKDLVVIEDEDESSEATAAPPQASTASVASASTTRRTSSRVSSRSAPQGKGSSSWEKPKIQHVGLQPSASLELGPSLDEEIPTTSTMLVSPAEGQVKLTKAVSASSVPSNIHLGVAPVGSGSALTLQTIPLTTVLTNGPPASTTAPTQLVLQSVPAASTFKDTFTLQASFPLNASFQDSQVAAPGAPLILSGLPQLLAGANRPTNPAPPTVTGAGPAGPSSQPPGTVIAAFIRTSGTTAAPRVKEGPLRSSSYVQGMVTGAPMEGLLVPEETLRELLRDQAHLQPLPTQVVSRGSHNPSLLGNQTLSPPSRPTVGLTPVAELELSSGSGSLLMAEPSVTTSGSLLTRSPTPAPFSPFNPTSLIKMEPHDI
Method in brief: as §1

Sequence | binding signal
AATGAA | 1.2 fold enrichment (6-mer frequency, TF over GST control)
CTCGTA | 1.35 fold enrichment (6-mer frequency, TF over GST control)
CCGACT | 1.52 fold enrichment (6-mer frequency, TF over GST control)
TTGCTG | 1.35 fold enrichment (6-mer frequency, TF over GST control)
CACCTT | 1.37 fold enrichment (6-mer frequency, TF over GST control)
TCGAAT | 1.1 fold enrichment (6-mer frequency, TF over GST control)
ATAGTT | 1.18 fold enrichment (6-mer frequency, TF over GST control)
ATCCCG | 1.4 fold enrichment (6-mer frequency, TF over GST control)
CTTTAC | 1.45 fold enrichment (6-mer frequency, TF over GST control)
TAATCC | 1.23 fold enrichment (6-mer frequency, TF over GST control)
CGGCTT | 1.1 fold enrichment (6-mer frequency, TF over GST control)
AATCAT | 1.06 fold enrichment (6-mer frequency, TF over GST control)
TTAAAT | 1.14 fold enrichment (6-mer frequency, TF over GST control)
TTACTG | 1.11 fold enrichment (6-mer frequency, TF over GST control)
GGATTT | 1.26 fold enrichment (6-mer frequency, TF over GST control)
CTACAA | 1.18 fold enrichment (6-mer frequency, TF over GST control)
ATCTAC | 1.27 fold enrichment (6-mer frequency, TF over GST control)
ATCCAA | 1.23 fold enrichment (6-mer frequency, TF over GST control)
GACCTA | 1.24 fold enrichment (6-mer frequency, TF over GST control)
ATTACG | 1.14 fold enrichment (6-mer frequency, TF over GST control)

Sequence | binding signal
AATTCT | 1.33 fold enrichment (6-mer frequency, TF over GST control)
TTCATC | 1.27 fold enrichment (6-mer frequency, TF over GST control)
AGCTCA | 1.16 fold enrichment (6-mer frequency, TF over GST control)
TAATCG | 1.07 fold enrichment (6-mer frequency, TF over GST control)
ATTGCT | 1.19 fold enrichment (6-mer frequency, TF over GST control)
CTCCCT | 1.59 fold enrichment (6-mer frequency, TF over GST control)
CGACCT | 1.61 fold enrichment (6-mer frequency, TF over GST control)
CTCATC | 1.35 fold enrichment (6-mer frequency, TF over GST control)
TGACAA | 1.26 fold enrichment (6-mer frequency, TF over GST control)
CCTGAA | 1.31 fold enrichment (6-mer frequency, TF over GST control)
TTTACG | 1.32 fold enrichment (6-mer frequency, TF over GST control)
ATTAGC | 1.15 fold enrichment (6-mer frequency, TF over GST control)
CGAGCA | 1.13 fold enrichment (6-mer frequency, TF over GST control)
CCTATT | 1.44 fold enrichment (6-mer frequency, TF over GST control)
ATTCCC | 1.47 fold enrichment (6-mer frequency, TF over GST control)
GCTGCT | 1.29 fold enrichment (6-mer frequency, TF over GST control)
TTGTAG | 1.2 fold enrichment (6-mer frequency, TF over GST control)
CTTTCA | 1.44 fold enrichment (6-mer frequency, TF over GST control)
AAATTA | 1.23 fold enrichment (6-mer frequency, TF over GST control)
TATGCC | 1.15 fold enrichment (6-mer frequency, TF over GST control)

target: T2, ELK4 (Homo sapiens, UniProt P28324-2 1-405); assay: as above; conditions: protein: recombinant; tags: N-terminal GST; dsDNA, one strand shown
T2 sequence: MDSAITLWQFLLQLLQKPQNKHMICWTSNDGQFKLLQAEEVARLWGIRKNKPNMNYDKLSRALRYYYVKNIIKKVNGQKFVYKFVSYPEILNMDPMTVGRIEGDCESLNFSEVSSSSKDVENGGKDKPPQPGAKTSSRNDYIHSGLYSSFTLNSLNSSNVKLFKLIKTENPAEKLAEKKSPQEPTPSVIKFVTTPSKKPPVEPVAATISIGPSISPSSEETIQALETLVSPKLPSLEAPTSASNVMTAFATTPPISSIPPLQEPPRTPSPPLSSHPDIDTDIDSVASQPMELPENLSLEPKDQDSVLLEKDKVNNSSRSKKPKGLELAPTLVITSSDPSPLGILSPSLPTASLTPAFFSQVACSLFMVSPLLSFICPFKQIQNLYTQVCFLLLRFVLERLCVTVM
Method in brief: as §1

Sequence | binding signal
AATGAA | 1.24 fold enrichment (6-mer frequency, TF over GST control)
CTCGTA | 1.16 fold enrichment (6-mer frequency, TF over GST control)
CCGACT | 1.56 fold enrichment (6-mer frequency, TF over GST control)
TTGCTG | 1.34 fold enrichment (6-mer frequency, TF over GST control)
CACCTT | 1.39 fold enrichment (6-mer frequency, TF over GST control)
TCGAAT | 1.33 fold enrichment (6-mer frequency, TF over GST control)
ATAGTT | 1.39 fold enrichment (6-mer frequency, TF over GST control)
ATCCCG | 1.37 fold enrichment (6-mer frequency, TF over GST control)
CTTTAC | 1.44 fold enrichment (6-mer frequency, TF over GST control)
TAATCC | 1.23 fold enrichment (6-mer frequency, TF over GST control)
CGGCTT | 1.09 fold enrichment (6-mer frequency, TF over GST control)
AATCAT | 1.12 fold enrichment (6-mer frequency, TF over GST control)
TTAAAT | 1.22 fold enrichment (6-mer frequency, TF over GST control)
TTACTG | 1.16 fold enrichment (6-mer frequency, TF over GST control)
GGATTT | 1.25 fold enrichment (6-mer frequency, TF over GST control)
CTACAA | 1.21 fold enrichment (6-mer frequency, TF over GST control)
ATCTAC | 1.11 fold enrichment (6-mer frequency, TF over GST control)
ATCCAA | 1.16 fold enrichment (6-mer frequency, TF over GST control)
GACCTA | 1.14 fold enrichment (6-mer frequency, TF over GST control)
ATTACG | 1.28 fold enrichment (6-mer frequency, TF over GST control)
